High-throughput results (PubChem)
Rows were chosen to be rich in hits. Some 11% of all compounds tested hit in one or more screens of this group.
PI5P4K alpha inh – inhibitors of human PI5P4K alpha; P48426; PI5P4Kalpha enzyme, ADP-Glo luminescence, 60 min; active compounds read low; max response, %; actives 1.2% (n = 330,000); AID 652105; active = max response of -50% or lower; inconclusive = between -30% and -50%; inactive = -30% or higher; also: value at the top dose of about 77 µM
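ADP-Glo luminescence end-point after a 60 min room-temperature kinase reaction. PI5P4Kalpha and substrate in HEPES pH 7.4 buffer with EGTA, 0.1% CHAPS and 5% DMSO; ATP at 5 microM final.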
L3MBTL1 inh – blocks human L3MBTL1; Q9Y468; actives 0.66% (n = 230,000); Potency, µM (titrated, usually from 57.1 µM), actives largely listed as inhibitors; AlphaScreen L3MBTL1–H3K9me1 peptide binding; AID 485360; also: nearly all actives have a fitted effect of over 60% in size
Target sequence (Q9Y468 whole entry, looked up): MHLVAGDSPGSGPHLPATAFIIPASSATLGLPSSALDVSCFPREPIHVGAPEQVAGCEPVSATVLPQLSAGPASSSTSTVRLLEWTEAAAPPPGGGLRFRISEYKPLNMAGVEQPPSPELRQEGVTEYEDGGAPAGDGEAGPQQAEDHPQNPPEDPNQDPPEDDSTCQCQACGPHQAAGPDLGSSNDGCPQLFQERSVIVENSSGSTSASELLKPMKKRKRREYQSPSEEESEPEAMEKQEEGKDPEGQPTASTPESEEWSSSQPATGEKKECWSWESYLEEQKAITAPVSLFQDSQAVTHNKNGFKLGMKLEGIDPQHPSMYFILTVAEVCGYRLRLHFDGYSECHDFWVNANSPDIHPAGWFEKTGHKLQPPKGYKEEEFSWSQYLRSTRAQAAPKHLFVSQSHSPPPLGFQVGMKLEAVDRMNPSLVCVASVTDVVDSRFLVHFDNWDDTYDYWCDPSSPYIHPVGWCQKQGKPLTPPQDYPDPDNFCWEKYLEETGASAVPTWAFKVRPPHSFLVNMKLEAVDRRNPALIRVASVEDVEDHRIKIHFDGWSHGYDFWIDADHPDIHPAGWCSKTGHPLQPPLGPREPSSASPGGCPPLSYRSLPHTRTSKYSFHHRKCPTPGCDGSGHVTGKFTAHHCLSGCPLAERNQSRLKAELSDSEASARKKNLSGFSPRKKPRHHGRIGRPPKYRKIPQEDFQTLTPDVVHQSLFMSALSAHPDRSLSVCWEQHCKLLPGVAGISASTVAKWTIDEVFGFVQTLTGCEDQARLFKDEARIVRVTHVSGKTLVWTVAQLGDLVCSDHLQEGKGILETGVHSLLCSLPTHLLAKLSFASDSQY
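AlphaScreen assay: L3MBTL1 (50 nM final) was preincubated 30 min at room temperature with biotinylated H3(1-15)K9me1 peptide (75 nM final), then 30 min with library compounds; streptavidin donor and nickel chelate acceptor beads (10 ug/mL final) added, 30 min dark.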
JMJD2A Tudor inh – inhibitors of human JMJD2A Tudor domain; AlphaScreen JMJD2A-Tudor / H3K4me3 peptide binding; Potency, µM (top dose mostly 114 µM), hits mostly inhibitors; actives 4.4% (n = 390,000); also: nearly all actives have a fitted effect of over 50% in size
G9a inh – blocks human histone lysine methyltransferase G9a. actives 8.8% (n = 350,000). AID 504332. G9a H3K9 monomethylation, AlphaScreen, 2 h. Q96KQ7. Potency, µM (highest dose often 102 µM), usual class: inhibitors; also: nearly all actives have a fitted effect of over 75% in size
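Step 1: enzyme (final 20 nM) with compound, 15 min RT. Step 2: substrate peptide 500 nM and SAM 20 uM, 2 h RT. Step 3: anti-H3K9me1 antibody and AlphaScreen beads, 10 min, then plate read.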
BAZ2B inh – inhibitors of human BAZ2B bromodomain. Q9UIF8. AlphaScreen BAZ2B-H3K14Ac peptide displacement. Potency, µM (series often up to 114 µM), actives largely listed as inhibitors. actives 4.4% (n = 360,000). AID 504333; also: nearly all actives have a fitted effect of over 60% in size
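Protein-peptide AlphaScreen: BAZ2B 50 nM, b-H3K14Ac 50 nM, 1x PBS pH 7.4 + 0.01% Tween-20. Preincubation 30 min RT; cpd 30 min RT (top 110 uM); beads 20 min RT, light-protected.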
HP1b chromo inh – inhibitors of HP1-beta chromodomain binding to methylated histone tails; actives 0.56% (n = 390,000); Potency, µM (series often up to 114 µM), most hits filed as inhibitors; P83916; AlphaScreen HP1-beta / biotin-H3K9me3 peptide binding; also: nearly all actives have a fitted effect of over 70% in size
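Compound inhibition of the preformed complex between 50 nM HP1-beta and 50 nM biotinylated H3K9me3 peptide was read by AlphaScreen. Buffer was PBS pH 7.4 with 0.01% Tween-20. Incubations ran 30 min at room temperature, with 10 ug/mL donor/acceptor beads.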
Numbers stand for hits; 0 = inactive; ? = inconclusive; - = not tested or not shown; [ ] = remark or other dose. Unless noted, calls follow the shape of the dose curve; as a rule, active = well fitted inhibition curve with a large enough effect; inconclusive = small, poorly fitted or top-dose-only effect; inactive = no such curve, though single readings can be large or run the other way.

SMILES	PI5P4K alpha inh	L3MBTL1 inh	JMJD2A Tudor inh	G9a inh	BAZ2B inh	HP1b chromo inh
Cc1cc(Cl)c(C(=O)Nc2cccc(C(F)(F)F)c2)c(C)n1	0	0	?	44.7µM	?	0
Cc1c(C)n(CCN(C)C)c2ncnc(NCc3ccccc3)c12	0	-	0	?	0	0
CN(C)CCn1nnnc1SCC1=C(C(=O)O)N2C(=O)[C@@H](NC(=O)Cc3csc(N)n3)[C@H]2SC1	0	28µM	56µM	16µM	50µM	0
Cc1cc(C(=O)COC(=O)CNC(=O)c2ccc(Cl)c(Cl)c2)c(C)n1Cc1ccco1	0	0	0	0	0	0
CCc1nc(SCC(=O)Nc2ccc(NC(C)=O)cc2)n[nH]1	-	-	0	0	0	0
C/C(=N/NC(=O)CN(c1ccccc1)S(=O)(=O)c1ccccc1)c1ccccc1O	0	?	?	-	12.6µM	0
CCOC(=O)c1c(C)cc(O)c(C=O)c1O	-	-	-	0[2.33 µM]	-	-
CCc1ccc(S(=O)(=O)c2cn(Cc3ccccc3)c3cc(N4CCCC4)c(F)cc3c2=O)cc1	-	-	0	0	0	0
C[C@@H](CCc1ccc(O)cc1)NCCc1ccc(O)c(O)c1	-	-	-	0[21.5 µM]	-	-
O=[N+]([O-])c1cc(Br)cc(/C=N/n2cnnc2)c1O	0	?	0	32µM	?	0
COc1ccc(-c2noc(CC(=O)Nc3cc(OC)ccc3OC)n2)cc1	-	-	0	0	?	0
O=C(Cn1cncn1)N/N=C/c1ccccc1O	0	-	56µM	-	79µM	0
COc1ccc(Nc2c3c(nc4ccc(NC(=O)c5ccc(F)cc5)cc24)CCCC3)cc1OC	-	-	56µM	?	32µM	?
Cc1cc(NC(=O)c2ccc(-c3ccc(Br)cc3)o2)cc(-c2nc3ncccc3o2)c1O	-	-	0	0	0	0
COc1ccc(F)cc1-c1cc(NC=O)c2ncc(-c3cc(OC)c(OC)c(OC)c3)n2c1	0	-	-	-	-	-
O=C(O)c1cccc(OCCN2CCCC2=O)c1	0	-	0	-	0	0
CCS(=O)(=O)Nc1cc(-c2cn3ccc(C)cc3n2)ccc1C	-	-	0	0	0	0
O=C1C2C(C(=O)N1/N=C/c1cccc([N+](=O)[O-])c1)C1C=CC2C12CC2 (stereo unspecified)	0	0	0	0	0	0
Cc1ccc(NC(=O)N2CCC(n3c(C)nc4cccnc43)CC2)c(Cl)c1	-	-	0	0	0	0
CSc1ccc(/C=N/N2CCN(Cc3ccc(C)cc3C)CC2)cc1	0	?	56µM	?	45µM	0
Cc1ccc(-c2nnn(CC(=O)N(CC(=O)NCc3ccccc3)c3cccc(C)c3C)n2)o1	-	0	0	3.5µM	?	0
CCOC(=O)C1CCN(S(=O)(=O)Cc2ccccc2)C1=O (stereo unspecified)	0	0	0	0	0	0
COc1ccccc1NC(=O)c1c(C)cc(C)nc1SCC(=O)Nc1cccc(C)c1	-	-	0	0	0	0
Oc1cc2c(cc1O)C1c3ccc(O)c(O)c3OCC1(O)C2 (stereo unspecified)	-74	?	3.5µM	?	45µM	?
O=C(Cn1cncn1)N/N=C/c1cc([N+](=O)[O-])ccc1O	0	?	25µM	0	22µM	0
SMILES	PI5P4K alpha inh	L3MBTL1 inh	JMJD2A Tudor inh	G9a inh	BAZ2B inh	HP1b chromo inh
Clc1ccc(C2=Nn3c(nnc3-c3n[nH]c4c3CCC4)SC2)cc1Cl	-	0	?	11.2µM	0	0
O=C(CN1C(=O)NC2(CCCC2)C1=O)NNC(=O)c1ccc(Br)cc1	0	0	3.2µM	0	0	0
CC1CCC2(CC1)NC(=S)N(c1ccccc1)N2 (stereo unspecified)	0	-	0	6.3µM	79µM	0
COc1cc(/C=C/C(=O)Nc2ccc(C)cc2)cc(OC)c1OC	0	0	0	0	0	0
CCOc1cc(-c2cc(-c3ccc(C)o3)nc(N)c2C#N)ccc1O	-55	-	0	40µM	0	0
CCn1c(=O)cc(C(F)(F)F)[nH]c1=S	?	0	0	25µM	0	0
Cc1c(NC(=S)NC(=O)c2ccc(Cl)cc2)c(=O)n(-c2ccccc2)n1C	0	-	0	-	-	0
Nn1cnnc1N/N=C/c1cc(Br)cc(Br)c1O	0	0	89µM	0[2.33 µM]	32µM	0
COc1ccc(-n2cc(-c3ccc4c(c3)OCO4)n(CC(=O)Nc3cccc(C)c3C)c2=O)c(OC)c1	-	-	?	5µM	?	0
CC(C)COP(=O)(c1ccc(N(C)C)cc1)C(O)c1ccc(N(C)C)cc1 (stereo unspecified)	0	-	?	40µM	0	0
CC1(C)CC2CC(C)(CN2C(=O)COC(=O)c2cccc([N+](=O)[O-])c2)C1 (stereo unspecified)	0	0	0	-	-	0
COc1cccc(NC(=O)CSc2nc(C)c(Cc3ccccc3)c(=O)[nH]2)c1	-	-	0	0	0	0
